Assay results published in PubChem BioAssay (EPA / NIEHS).
Inconclusive results are not listed. Active and inactive are the calls of the source. Rule for the calls: active = hit-call score of the fitted dose curve at least 0.9, where 1 is the maximum; inconclusive = response in the unintended direction; inactive = score below 0.9.

test: ATG_M_32_TRANS: Attagene TRANS-FACTORIAL HepG2 Assay for M32 Transcription Factor (Internal Marker) (AID 2282984); conditions: HepG2 Attagene TRANS M32 internal marker reporter
Description: ATG_TRANS is a cell-based, multiplexed-readout assay that uses HepG2, a human liver cell line, with measurements taken at 24 hours after chemical dosing in a 24-well plate.ATG_M_32_TRANS is one of 30 assay component(s) measured or calculated from the ATG_TRANS assay. It is designed to make measurements of mRNA induction, a form of inducible reporter, as detected with fluorescence intensity signals by Reverse transcription polymerase chain reaction (RT-PCR) and Capillary electrophoresis technology.Data from the assay component ATG_M_32_TRANS was analyzed into 1 assay endpoint. This assay endpoint, ATG_M_32_TRANS, was analyzed in the positive analysis fitting direction relative to DMSO as the negative control and baseline of activity. Using a type of inducible reporter, measures of mRNA for gain-of-signal activity can be used to understand the background control at the transcription factor-level as they relate to the gene . Furthermore, this assay endpoint can be referred to as a secondary readout, because this assay has produced multiple assay endpoints where this one serves a background control function. To generalize the intended target to other relatable targets, this assay endpoint is annotated to the background measurement intended target family, where the subfamily is internal marker.
Human liver HepG2 cells are transiently transfected with multiple reporter transcription units (MRTUs) in 6-well plates using FuGene 6 reagent (Roche; 3 ml FuGene/1 mg DNA). The MRTU constructs are regulated by a cis-regulating element (promoter). […] A major difference between the CIS and TRANS system is that in CIS activities of endogenous TFs are measured, whereas the TRANS assay evaluates changes in activities of exogenous, chimeric NR-Gal4 proteins. […] At the end of 24 hour incubation, total RNA was isolated using TriZol reagent (Invitrogen). The isolated RNA is then reverse-transcribed using oligo(dT) primer and Mo-MLV reverse transcriptase (Invitrogen) with DNAse I (Ambion) treatment for 30 min. The one-tenth of the produced cDNA was amplified by PCR using Taq DNA polymerase (Invitrogen) and two reporter sequence-specific primers. The PCR products were fluorescently labeled by primer extension with 6-arboxyfluorescein (6-FAM) 5'-labeled reporter sequence-specific primer (2 min at 95 C, 20 s at 68 C and 10 min at 72 C) and these products were digested with 5U of HpaI (New England Biolabs) for 2h at 37 C. The fragments were purified using Qiaquick PCR columns (Qiagen), analyzed on an ABI 3130xL genetic analyzer (Applied Biosystems) with peak positions identified by using a set of X-rhodamine (ROX)-labeled MapMarker1000 molecular weight standards (BioVentures). The raw capillary electrophoresis data was processed using Attagraph software (Attagene).

outcome, inactive:
OC[C@H]1O[C@H](O[C@]2(CCl)O[C@H](CCl)[C@@H](O)[C@@H]2O)[C@H](O)[C@@H](O)[C@H]1Cl
COc1ccc(Nc2ccccc2)c(C)c1
CC1=CC(=O)NS(=O)(=O)O1
COc1ccc(OC)c(OC)c1
CCCCCC(=O)OCCc1ccccc1
O=S(=O)(O)c1ccc(O)c2ncccc12
Nc1cccc(S(=O)(=O)c2cccc(N)c2)c1
CC(=O)OCCOC(C)=O
COCCOCCOCCOCCOCCO
C=CC(C)(CCC=C(C)C)OC=O (stereo not given)
CC1COc2ccccc2N1C(=O)C(Cl)Cl (stereo not given)
CCCCCCCCCCCCOCCO
C=C(C)C(=O)O[C@H]1C[C@@H]2CC[C@@]1(C)C2(C)C
CC(C)Oc1ccccc1O
CCC(C)(O)CCC=C(C)C (stereo not given)
CCCCC(CC)COC(=O)/C=C\C(=O)OCC(CC)CCCC (stereo not given)
COc1ccc(Cl)cc1C
CC(C#N)(CCC(=O)O)N=NC(C)(C#N)CCC(=O)O (stereo not given)
CCC(C(=O)NC(N)=O)c1ccccc1 (stereo not given)
CCCCCCOC(=O)CCCCC
O=C(O)Cc1cccc2ccccc12
CCCc1c(OCCCOc2ccc(OCC(=O)O)cc2)ccc(C(C)=O)c1O
CN(C)CCCN
Nc1cc(Cl)c(O)c(Cl)c1
C=C(C)C(=O)OCCOC(=O)CC(C)=O
CCCCCCCCC
Cc1ccc(C(=O)O)o1
CCCCCCCCCCCCN
CCCCCCCCCCCCCCCC(=O)O
CC1CCC(C(C)CS)CC1S (stereo not given)
CCCCCCCCCCCCCCCC(=O)OC[C@H](O)[C@H]1OC(=O)C(O)=C1O
C=CC(=O)NCOCC(C)C
Nc1cc([N+](=O)[O-])ccc1Cl
Cc1ccc(C(=O)c2cc(O)c(O)c([N+](=O)[O-])c2)cc1
NCCCCCCN
Cc1c(Cl)c(=O)oc2cc(O)ccc12
Nc1cc(N)cc(C(=O)O)c1
CCCCCCC#CC(=O)OC
C=CC(=O)OCCOCCOCC
Nc1ccc(F)c([N+](=O)[O-])c1
